PMC7819943, “Rice protein-binding microarrays: a tool to detect cis-acting elements near promoter regions in rice”
Over roughly 39,000 sequences, “fluorescence intensity (a.u.)” has its median near 4,300; the highest 2% begin near 39,000. Shown is part of a subset that was picked to be rich in the highest values.

What follows are sequences tested against T1, OsSMF1 (Oryza sativa, UniProt Q6ZLB0 1-436) (assay: protein-binding microarray (RPBM); PBS, 2% BSA, 51.3 ng/ul salmon testes DNA, 50 uM zinc acetate, 200 nM TF, 25 C, 1 h; high values mean tight binding). Details: protein: recombinant; tags: N-terminal polyhistidine and DsRed monomer fusion (pET32a); chain copies: 2; label: CyDye5-dUTP incorporated in the synthesized complementary strand; 3' TTTTT single-stranded linker to array surface; dsDNA, one strand shown.
T1 sequence: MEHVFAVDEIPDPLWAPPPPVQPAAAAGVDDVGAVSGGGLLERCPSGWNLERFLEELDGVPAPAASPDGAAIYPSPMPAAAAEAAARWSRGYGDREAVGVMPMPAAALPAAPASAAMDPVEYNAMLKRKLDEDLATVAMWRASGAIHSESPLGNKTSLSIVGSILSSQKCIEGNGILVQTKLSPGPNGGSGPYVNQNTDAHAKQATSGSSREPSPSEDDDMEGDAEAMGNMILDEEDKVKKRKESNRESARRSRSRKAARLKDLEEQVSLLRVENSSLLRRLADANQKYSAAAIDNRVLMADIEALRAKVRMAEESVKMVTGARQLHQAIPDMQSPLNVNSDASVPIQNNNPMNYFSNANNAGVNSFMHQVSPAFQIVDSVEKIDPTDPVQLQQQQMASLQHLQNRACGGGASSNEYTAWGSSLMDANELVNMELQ
How it was run: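 The binding signal for each feature is its fluorescence intensity in arbitrary units. An Axon 4000B scanner was used to read a custom Agilent array that had been made double-stranded with Cy5-dUTP primer extension, blocked with 2% BSA, incubated at 25 °C for 1 h with 200 nM protein in PBS, 2% BSA, salmon testes DNA and 50 µM zinc acetate, and washed. The protein was an N-terminal polyhistidine–DsRed transcription factor fusion from E. coli BL21-CodonPlus, purified on Ni–NTA.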
With “TGGATATACATATGCCATGTCGATTTTGTGCCGAAGTGGACGGAGTCACCTAGTGCAG” the binding signal was 3330 fluorescence intensity (a.u.).
With “TTAGGCCAAGTATGGGGTTGGGGCTATGGAGGAGAAGGGCCGGAGTCACCTAGTGCAG” the binding signal was 3320 fluorescence intensity (a.u.).
With “TTCGTCATAGTGTGGAACGACACATCATGAAGATTAGAGACGGAGTCACCTAGTGCAG” the binding signal was 3630 fluorescence intensity (a.u.).
For “CTGCACATAATAACGTGGATGAATCTTAAACGTCCATTTACGGAGTCACCTAGTGCAG”, the binding signal was 47100 fluorescence intensity (a.u.).
In the case of “AATTACATAATTTTAATACGAAGATGAATGATCAAATATACGGAGTCACCTAGTGCAG”, the binding signal is reported as 56600 fluorescence intensity (a.u.).
In the case of “AAAATAAAATTTATTAATAATATTTTATCTATATTTACGACGGAGTCACCTAGTGCAG”, the binding signal is reported as 30400 fluorescence intensity (a.u.).
For “ATATAGCATGTCAAGATATTTGGGTGATATGTACTATGTACGGAGTCACCTAGTGCAG”, the binding signal was 4580 fluorescence intensity (a.u.).
“GATATATATACGCGTTCATCAGCGTACGTTCTTATAGCTACGGAGTCACCTAGTGCAG” was tested, and the binding signal was 40100 fluorescence intensity (a.u.).
For “GAAAGGAAGAGGTGGAGGAAGTGAGACCCACTGACTTGTGCGGAGTCACCTAGTGCAG”, the binding signal was 24500 fluorescence intensity (a.u.).
With “GCTCCCTCGACGACCTCGTCAAGTCCCTCCGCGCCGACCCCGGAGTCACCTAGTGCAG” the binding signal was 4170 fluorescence intensity (a.u.).
In the case of “TTGTCCATCAATGGAGATGATGATGCCATGATCAAATGATCGGAGTCACCTAGTGCAG”, the binding signal is reported as 3370 fluorescence intensity (a.u.).
For “GGGGAGAGGGAGGAGGAGGAGGAGAGTGGCTACTAGTACTCGGAGTCACCTAGTGCAG”, the binding signal was 3380 fluorescence intensity (a.u.).
With “CAAGTACCCAACCCGCGTCGTCATCGTCGTCTTCCTACTTCGGAGTCACCTAGTGCAG” the binding signal was 5510 fluorescence intensity (a.u.).
In the case of “TCTCCACTTCAGAGACGGTCCCACCTGTCATCCGCTCATACGGAGTCACCTAGTGCAG”, the binding signal is reported as 4680 fluorescence intensity (a.u.).
In the case of “GACTTAACTTTAGTCCCTGTATTTAGACACTAATTTAGAGCGGAGTCACCTAGTGCAG”, the binding signal is reported as 65500 fluorescence intensity (a.u.).
“TAATTAAATTGTCATATCACTTCTTAACTTATTGGACTAACGGAGTCACCTAGTGCAG” was tested, and the binding signal was 3220 fluorescence intensity (a.u.).
With “CCTTCCAACATGTTTATTATGCATGAGATGTGTGCAACGACGGAGTCACCTAGTGCAG” the binding signal was 3360 fluorescence intensity (a.u.).
In the case of “TGGCGCCTCTCACCGCCACGTCGCCGCCGGCGAGGTGAAACGGAGTCACCTAGTGCAG”, the binding signal is reported as 20800 fluorescence intensity (a.u.).
In the case of “TTAGTGCATGCTGCTAACTAAATACACGTAGCTTGTTGATCGGAGTCACCTAGTGCAG”, the binding signal is reported as 3310 fluorescence intensity (a.u.).
With “ACCATATGACTTATATATCTGTCGTCAGCTCATTTCTATGCGGAGTCACCTAGTGCAG” the binding signal was 7290 fluorescence intensity (a.u.).
“TAAGATGGAGGAGGCGAGGAGAGTTGCGTAGGATGGAGTGCGGAGTCACCTAGTGCAG” was tested, and the binding signal was 3880 fluorescence intensity (a.u.).
“TGATTGTTTAACCAAAATATATGCAATTGACTAAGCAAAACGGAGTCACCTAGTGCAG” was tested, and the binding signal was 3220 fluorescence intensity (a.u.).
“CATCATCATCTCTTCTCCTCTCTCTCTCTCTTTCCTTTTCCGGAGTCACCTAGTGCAG” was tested, and the binding signal was 8580 fluorescence intensity (a.u.).
With “TTGTGACTTGATTTATCATCAAATGTTCTTTAAACATGACCGGAGTCACCTAGTGCAG” the binding signal was 3540 fluorescence intensity (a.u.).
“GGCCATGTTGAATGACGCGTTGCTCTCCCTACTCTACGGACGGAGTCACCTAGTGCAG” was tested, and the binding signal was 49100 fluorescence intensity (a.u.).
With “CTATTAGAATATTTTATAATAGTTAATAGTTAATTAATTACGGAGTCACCTAGTGCAG” the binding signal was 39700 fluorescence intensity (a.u.).
In the case of “TCCCTCTGACATGGTTCATTGATAGGTGGACTCTCTATTCCGGAGTCACCTAGTGCAG”, the binding signal is reported as 3240 fluorescence intensity (a.u.).
In the case of “CAAATACTAAATGATTTCAAATGAAAACGTCATCAACAACCGGAGTCACCTAGTGCAG”, the binding signal is reported as 3560 fluorescence intensity (a.u.).
“ACGACGACGACGTCGACGTGTGAACCAGTCAACTGCCACGCGGAGTCACCTAGTGCAG” was tested, and the binding signal was 8590 fluorescence intensity (a.u.).
In the case of “AGCTGTGTTGCTAATTGTGGCATTGTGATGTGATGATCCCCGGAGTCACCTAGTGCAG”, the binding signal is reported as 3160 fluorescence intensity (a.u.).
With “CCAGATATCTTTTACTAAAGGATGGAAATGAGGCGTAATTCGGAGTCACCTAGTGCAG” the binding signal was 29100 fluorescence intensity (a.u.).
“TTTTAATCCGAGTTTCAGACCACGATGGCCATTTGTTTCGCGGAGTCACCTAGTGCAG” was tested, and the binding signal was 3460 fluorescence intensity (a.u.).
With “CAAATGTCGATTTGGTTGTGGACATGTCAATGCCGATCAACGGAGTCACCTAGTGCAG” the binding signal was 50200 fluorescence intensity (a.u.).
With “ATGTTGACTGGACTAGCACGTGTACGCCACGTAGACCAAACGGAGTCACCTAGTGCAG” the binding signal was 4790 fluorescence intensity (a.u.).
“CATCAAACAACCAGTTTCTTAGGATGTCTTTTAACCGTGACGGAGTCACCTAGTGCAG” was tested, and the binding signal was 23200 fluorescence intensity (a.u.).
In the case of “TGGATCCGGCCCTGCATGTCCGTCCTCGCCGGTGGGCGCTCGGAGTCACCTAGTGCAG”, the binding signal is reported as 41400 fluorescence intensity (a.u.).
In the case of “AAAGTAGTTTTACACGTAAATCGGGCGCTGACGTTATCAGCGGAGTCACCTAGTGCAG”, the binding signal is reported as 5310 fluorescence intensity (a.u.).
With “TAAAGTAGTTTTACACGTAAATCAGATGCTGACGTCAGCGCGGAGTCACCTAGTGCAG” the binding signal was 48600 fluorescence intensity (a.u.).
In the case of “AAAGTAGTTTCTGCACGTAAATCGGACGCTGACGTCAGCGCGGAGTCACCTAGTGCAG”, the binding signal is reported as 36600 fluorescence intensity (a.u.).
For “AAACACACTGACACGCATTCGGCCCGTTCCCTCGATGCGTCGGAGTCACCTAGTGCAG”, the binding signal was 5340 fluorescence intensity (a.u.).
In the case of “ATGATGCTGGATTGCTGGATACTGCATCAACATCATTAAGCGGAGTCACCTAGTGCAG”, the binding signal is reported as 44500 fluorescence intensity (a.u.).
In the case of “ATGAACTCATGCAACATTACTGGCTGATGCATCAACTTTACGGAGTCACCTAGTGCAG”, the binding signal is reported as 3270 fluorescence intensity (a.u.).
In the case of “AACATCATATATTGATGATTATTTGCTGCATAAGGAGATGCGGAGTCACCTAGTGCAG”, the binding signal is reported as 4070 fluorescence intensity (a.u.).
